“And” between values parts separate entries of the source, which are not always exact repeats. Equal entries are not always repeated. Inconclusive results are not listed. Where a structure was tested more than once in an assay, its records may differ in their call. The source made the active and inactive calls. How the source made its calls: active means hit-call score of the fitted dose curve at least 0.9, where 1 is the maximum; inconclusive means response in the unintended direction; inactive means score below 0.9.
How the values were obtained:
[1] = ATG_GAL4_TRANS: Attagene TRANS-FACTORIAL HepG2 Assay for GAL4 (Internal Marker) (AID 2282976); conditions: HepG2 Attagene TRANS GAL4 internal marker reporter
Outline: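 RT-PCR/capillary electrophoresis readout of reporter mRNA. HepG2, transient MRTU transfection (GAL4-UAS reporters), 24 h compound exposure. Background-control endpoint, positive direction vs DMSO baseline.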

[2] = biological target: Oxysterols receptor LXR-alpha (Homo sapiens) (UniProt Q13133); assay: ATG_LXRa_TRANS: Attagene TRANS-FACTORIAL HepG2 Assay for human Liver X Receptor alpha (LXRa) (AID 2282980); conditions: HepG2 Attagene TRANS reporter, LXRa transactivation
Outline: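 Read-out: reporter transcript levels by RT-PCR plus capillary electrophoresis, fluorescence intensity. Transiently transfected HepG2, exogenous NR-GAL4 chimera, GAL4-UAS reporters; 24 h compound exposure. Activity = increase over DMSO negative control.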

[3] = biological target: Oxysterols receptor LXR-beta (Homo sapiens) (UniProt P55055); assay: ATG_LXRb_TRANS: Attagene TRANS-FACTORIAL HepG2 Assay for human Liver X Receptor beta (LXRb) (AID 2282981); conditions: HepG2 Attagene TRANS GAL4-LXRb reporter, mRNA
Outline: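 Liver-derived HepG2 cells transfected with Gal4-responsive reporters were dosed for 24 h. Activation was scored as rise in reporter mRNA, by RT-PCR and capillary electrophoresis, above DMSO baseline.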

[4] = biological target: Nuclear receptor subfamily 4 group A member 2 (Homo sapiens) (UniProt P43354); assay: ATG_NURR1_TRANS: Attagene TRANS-FACTORIAL HepG2 Assay for human Nuclear Receptor Related Protein 1 (NURR1) (AID 2282985); conditions: HepG2 Attagene TRANS reporter, mRNA readout
Outline: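 Chimeric NR-Gal4 proteins were expressed in human HepG2 cells bearing GAL4-UAS reporter units, and induced reporter mRNA was quantified 24 h post-dosing by RT-PCR and capillary electrophoresis.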

[5] = biological target: Glucocorticoid receptor (Homo sapiens) (UniProt P04150); assay: ATG_GR_TRANS: Attagene TRANS-FACTORIAL HepG2 Assay for human Glucocorticoid Receptor (GR) (AID 2282978); conditions: HepG2 Attagene TRANS GR reporter, mRNA transcription;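 further: activators score as hits since higher reporter transcript over DMSO is fitted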
Outline: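 Reporter transcript levels, detected by fluorescence after RT-PCR and capillary electrophoresis, served as the endpoint. HepG2 cells bearing transfected GAL4-UAS reporters responsive to NR-GAL4 chimeras were incubated with compound 24 h; DMSO defined baseline.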

[6] = biological target: Hepatocyte nuclear factor 4-alpha (Homo sapiens) (UniProt P41235); assay: ATG_HNF4a_TRANS: Attagene TRANS-FACTORIAL HepG2 Assay for human Hepatocyte Nuclear Factor 4 alpha (HNF4a) (AID 2282982); conditions: HepG2 HNF4a transactivation reporter, mRNA readout
Outline: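 Using HepG2 liver cells transfected with GAL4-UAS reporter units, chemical-induced mRNA increases were assessed after 24 hours. Fluorescent RT-PCR fragments were separated by capillary electrophoresis and compared with DMSO negative controls.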

[7] = ATG_M_06_TRANS: Attagene TRANS-FACTORIAL HepG2 Assay for M06 Transcription Factor (Internal Marker) (AID 2282983); conditions: HepG2 Attagene TRANS M06 internal marker reporter
Outline: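 Read-out: fluorescent reporter cDNA fragments resolved by capillary electrophoresis after RT-PCR and HpaI cut. Source cells were HepG2 carrying transfected multi-reporter GAL4 constructs, dosed 24 h. Increase over DMSO control analysed.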

[8] = ATG_M_32_TRANS: Attagene TRANS-FACTORIAL HepG2 Assay for M32 Transcription Factor (Internal Marker) (AID 2282984); conditions: HepG2 Attagene TRANS M32 internal marker reporter;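 further: transcript level of a background control reporter unit measured by RT-PCR and capillary electrophoresis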
Outline: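 Fluorescence-detected mRNA induction, HepG2 liver cells, 24 h after dosing. Multiple GAL4-UAS reporter units introduced by transient transfection; background-control endpoint analysed for gain of signal against DMSO.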

[9] = biological target: Bile acid receptor (Homo sapiens) (UniProt Q96RI1); assay: ATG_FXR_TRANS: Attagene TRANS-FACTORIAL HepG2 Assay for Farnesoid X Receptor (FXR) (AID 2282979); conditions: HepG2 Attagene TRANS FXR-GAL4 reporter transcription;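 further: hits raise reporter mRNA above DMSO so AC50 marks FXR activation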
Outline: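 Read-out: fluorescent reporter transcripts quantified by capillary electrophoresis after RT-PCR of total RNA. Source cells were HepG2 transiently carrying chimeric NR-GAL4 plus GAL4-UAS reporter units, dosed 24 h. Activity fitted upward relative to DMSO baseline.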

[10] = biological target: Estrogen-related receptor gamma (Homo sapiens) (UniProt P62508); assay: ATG_ERRg_TRANS: Attagene TRANS-FACTORIAL HepG2 Assay for human Estrogen-Related Receptor gamma (ERRg) (AID 2282977); conditions: HepG2 Attagene TRANS reporter, ERRg transactivation;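 further: hits increase reporter signal over DMSO so potencies reflect activators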
Outline: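 Readout: fluorescent reporter-mRNA fragments resolved by capillary electrophoresis after RT-PCR and HpaI cut. Cells: transiently transfected HepG2 carrying GAL4-UAS reporters driven by exogenous NR-Gal4 chimeras, dosed 24 h. Activity fitted upward relative to DMSO baseline.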

Measured: AC50

Nuclear receptor subfamily 4 group A member 2 (Homo sapiens), sequence (P43354 whole entry, looked up, the tested form may be a part): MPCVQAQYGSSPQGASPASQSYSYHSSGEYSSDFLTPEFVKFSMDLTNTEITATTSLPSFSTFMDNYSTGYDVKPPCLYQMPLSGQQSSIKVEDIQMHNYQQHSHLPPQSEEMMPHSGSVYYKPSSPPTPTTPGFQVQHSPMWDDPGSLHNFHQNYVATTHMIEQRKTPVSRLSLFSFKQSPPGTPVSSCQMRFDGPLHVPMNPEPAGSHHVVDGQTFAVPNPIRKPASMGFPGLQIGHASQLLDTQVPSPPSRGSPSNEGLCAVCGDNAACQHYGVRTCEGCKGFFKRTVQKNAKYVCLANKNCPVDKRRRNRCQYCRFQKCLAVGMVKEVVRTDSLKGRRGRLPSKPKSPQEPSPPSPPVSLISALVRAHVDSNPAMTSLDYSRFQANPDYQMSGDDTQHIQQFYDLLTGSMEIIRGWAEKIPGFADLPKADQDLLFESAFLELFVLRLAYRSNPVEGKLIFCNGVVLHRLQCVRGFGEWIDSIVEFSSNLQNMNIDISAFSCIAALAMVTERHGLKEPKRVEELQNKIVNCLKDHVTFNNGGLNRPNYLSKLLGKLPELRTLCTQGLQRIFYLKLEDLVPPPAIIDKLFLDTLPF
Bile acid receptor (Homo sapiens), sequence (Q96RI1 whole entry, looked up, the tested form may be a part): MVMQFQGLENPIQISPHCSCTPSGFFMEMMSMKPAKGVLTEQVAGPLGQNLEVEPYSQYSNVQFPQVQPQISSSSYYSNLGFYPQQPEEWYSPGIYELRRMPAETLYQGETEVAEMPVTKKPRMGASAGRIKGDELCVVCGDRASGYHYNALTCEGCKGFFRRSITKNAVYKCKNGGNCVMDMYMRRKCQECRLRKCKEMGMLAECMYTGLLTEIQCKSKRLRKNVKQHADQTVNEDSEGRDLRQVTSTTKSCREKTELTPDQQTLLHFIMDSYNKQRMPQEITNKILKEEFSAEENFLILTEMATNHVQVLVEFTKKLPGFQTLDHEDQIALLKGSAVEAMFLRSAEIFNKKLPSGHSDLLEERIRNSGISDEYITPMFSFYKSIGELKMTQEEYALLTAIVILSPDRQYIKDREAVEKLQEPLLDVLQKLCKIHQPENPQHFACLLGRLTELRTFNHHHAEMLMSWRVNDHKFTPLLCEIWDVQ
Estrogen-related receptor gamma (Homo sapiens), sequence (P62508 whole entry, looked up, the tested form may be a part): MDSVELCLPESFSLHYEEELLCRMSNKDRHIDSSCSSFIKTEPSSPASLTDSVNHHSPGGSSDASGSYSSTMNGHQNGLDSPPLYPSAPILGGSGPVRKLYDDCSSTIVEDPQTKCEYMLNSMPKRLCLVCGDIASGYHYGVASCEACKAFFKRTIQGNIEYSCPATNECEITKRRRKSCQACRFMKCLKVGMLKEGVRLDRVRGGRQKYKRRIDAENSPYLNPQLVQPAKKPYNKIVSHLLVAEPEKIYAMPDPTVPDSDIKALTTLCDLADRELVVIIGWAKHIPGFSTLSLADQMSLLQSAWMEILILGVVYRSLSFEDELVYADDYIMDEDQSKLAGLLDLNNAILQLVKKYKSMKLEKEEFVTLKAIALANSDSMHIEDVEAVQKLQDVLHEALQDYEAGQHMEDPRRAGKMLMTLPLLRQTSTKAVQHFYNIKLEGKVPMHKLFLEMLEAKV
Hepatocyte nuclear factor 4-alpha (Homo sapiens), sequence (P41235 whole entry, looked up, the tested form may be a part): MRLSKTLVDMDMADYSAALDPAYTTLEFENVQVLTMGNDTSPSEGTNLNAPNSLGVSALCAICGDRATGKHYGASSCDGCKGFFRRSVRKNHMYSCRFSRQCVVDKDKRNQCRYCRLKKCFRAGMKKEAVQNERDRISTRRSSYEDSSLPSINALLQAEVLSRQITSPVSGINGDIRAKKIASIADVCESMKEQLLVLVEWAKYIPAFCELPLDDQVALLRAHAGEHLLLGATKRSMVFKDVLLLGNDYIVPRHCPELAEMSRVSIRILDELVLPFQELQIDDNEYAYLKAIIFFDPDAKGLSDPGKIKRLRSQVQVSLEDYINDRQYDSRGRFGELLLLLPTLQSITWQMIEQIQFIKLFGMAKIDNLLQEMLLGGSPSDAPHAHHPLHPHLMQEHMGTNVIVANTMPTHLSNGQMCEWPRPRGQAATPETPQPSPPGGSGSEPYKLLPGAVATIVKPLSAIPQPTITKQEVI
Glucocorticoid receptor (Homo sapiens), sequence (P04150 whole entry, looked up, the tested form may be a part): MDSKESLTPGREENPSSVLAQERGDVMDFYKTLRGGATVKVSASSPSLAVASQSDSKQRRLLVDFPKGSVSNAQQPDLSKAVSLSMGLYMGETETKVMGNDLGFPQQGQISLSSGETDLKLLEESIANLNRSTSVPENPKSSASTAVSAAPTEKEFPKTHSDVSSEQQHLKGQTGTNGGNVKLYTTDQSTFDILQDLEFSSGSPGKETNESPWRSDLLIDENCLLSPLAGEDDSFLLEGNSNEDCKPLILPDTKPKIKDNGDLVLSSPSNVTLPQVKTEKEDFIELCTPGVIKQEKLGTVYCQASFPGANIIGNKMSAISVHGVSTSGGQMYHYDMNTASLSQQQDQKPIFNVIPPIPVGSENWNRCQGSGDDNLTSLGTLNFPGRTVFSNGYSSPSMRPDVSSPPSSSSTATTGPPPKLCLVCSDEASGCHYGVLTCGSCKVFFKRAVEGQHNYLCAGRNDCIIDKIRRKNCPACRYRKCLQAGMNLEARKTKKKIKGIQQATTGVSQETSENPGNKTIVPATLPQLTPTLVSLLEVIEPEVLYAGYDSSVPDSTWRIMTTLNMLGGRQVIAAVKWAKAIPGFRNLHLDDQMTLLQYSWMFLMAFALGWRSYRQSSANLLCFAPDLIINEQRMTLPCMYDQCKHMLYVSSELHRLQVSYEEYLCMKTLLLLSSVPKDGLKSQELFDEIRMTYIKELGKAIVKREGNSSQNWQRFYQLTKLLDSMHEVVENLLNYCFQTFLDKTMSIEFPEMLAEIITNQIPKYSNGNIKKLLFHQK
Oxysterols receptor LXR-alpha (Homo sapiens), sequence (Q13133 whole entry, looked up, the tested form may be a part): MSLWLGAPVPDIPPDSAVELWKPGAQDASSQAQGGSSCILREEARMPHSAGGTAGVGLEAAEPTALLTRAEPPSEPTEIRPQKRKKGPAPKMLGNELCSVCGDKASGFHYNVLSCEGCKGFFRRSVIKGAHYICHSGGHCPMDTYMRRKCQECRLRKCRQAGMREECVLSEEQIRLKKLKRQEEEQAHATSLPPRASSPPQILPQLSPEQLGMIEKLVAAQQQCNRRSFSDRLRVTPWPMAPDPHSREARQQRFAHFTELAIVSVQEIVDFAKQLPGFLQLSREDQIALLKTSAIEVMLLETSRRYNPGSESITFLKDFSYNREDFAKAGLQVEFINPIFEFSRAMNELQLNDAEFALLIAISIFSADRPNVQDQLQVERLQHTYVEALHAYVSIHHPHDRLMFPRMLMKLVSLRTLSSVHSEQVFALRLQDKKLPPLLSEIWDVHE
Oxysterols receptor LXR-beta (Homo sapiens), sequence (P55055 whole entry, looked up, the tested form may be a part): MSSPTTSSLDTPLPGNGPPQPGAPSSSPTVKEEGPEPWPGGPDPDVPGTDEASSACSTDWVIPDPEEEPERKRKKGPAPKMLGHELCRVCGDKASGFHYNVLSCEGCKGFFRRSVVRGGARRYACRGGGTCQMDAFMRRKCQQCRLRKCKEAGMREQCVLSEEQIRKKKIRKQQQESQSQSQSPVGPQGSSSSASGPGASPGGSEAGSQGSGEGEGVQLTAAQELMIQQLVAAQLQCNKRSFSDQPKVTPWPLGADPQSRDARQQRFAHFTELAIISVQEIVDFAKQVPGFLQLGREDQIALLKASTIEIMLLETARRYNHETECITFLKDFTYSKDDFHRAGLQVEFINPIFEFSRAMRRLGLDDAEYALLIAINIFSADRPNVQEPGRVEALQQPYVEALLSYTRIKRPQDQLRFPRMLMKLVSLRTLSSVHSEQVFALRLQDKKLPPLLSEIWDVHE

CC(C)C(=O)OCC(C)(C)C(OC(=O)C(C)C)C(C)C (centres undefined)
inactive: [1] | [2] | [3] | [4]

Cc1ccc(O)c(C)c1
inactive: [1] | [5]

Clc1ccc(Cl)cc1
not listed: [9] | [10]
inactive: all other assays above

O=S(=O)(O)C(F)(F)C(F)(F)C(F)(F)C(F)(F)C(F)(F)C(F)(F)F
not listed: [6] | [10]
inactive: all other assays above

C[C@]12CCC(=O)C=C1CC[C@@H]1[C@@H]2CC[C@]2(C)C(=O)CC[C@@H]12
not listed: [5]
inactive: all other assays above

c1ccc(-c2ccccc2)cc1
inactive: [1] | [5] | [9] | [8] | [4]

CCOC(=O)C(O)(c1ccc(Cl)cc1)c1ccc(Cl)cc1
inactive: [1] | [5] | [2] | [7] | [8]

Clc1ccc(C(Cl)(Cl)Cl)cc1
inactive: [1] | [5] | [3] | [7] | [8]

CC1=C2C[C@H]3[C@@H](CC=C4C[C@@H](O)CC[C@@]43C)[C@@H]2CC[C@]12O[C@@H]1C[C@H](C)CN[C@H]1[C@H]2C
inactive: [1] | [5] | [9] | [7] | [8]

N#Cc1ccc(N(CC(N)=O)CC(F)(F)F)cc1C(F)(F)F
inactive: [1] | [2]

CCCN(CCC)N=O
inactive: [1] | [3] | [7] | [8]

O=S(=O)(O)C(F)(F)C(F)(F)C(F)(F)C(F)(F)F
not listed: [9]
inactive: all other assays above

Sc1ccccc1
inactive: [1] | [5] | [3] | [7] | [8] | [4]

O=C(NC(=O)c1c(F)cccc1F)Nc1cc(Cl)c(OC(F)(F)C(F)F)c(Cl)c1
inactive: [1] | [2] | [7]

O=C(NC(=O)c1cc(F)c(F)cc1Cl)Nc1cc(F)ccc1N1CCC(C(=O)O)CC1
inactive: [1] | [5] | [3] | [6] | [4]

C=CC(N)=O
not listed: [5] | [9]
inactive: all other assays above

CCCCCCOC(=O)c1ccccc1C(=O)OCCCCCC
inactive: [1] | [5] | [7] | [4]

O=C(O)C(F)(F)C(F)(F)C(F)(F)C(F)(F)C(F)(F)C(F)(F)C(F)(F)C(F)(F)C(F)(F)F
inactive: [1] | [10] | [5] | [2] | [3] | [6] | [7] | [8] | [4]
active: [4] 12.9 µM

Cc1ccccc1[N+](=O)[O-]
inactive: [1] | [7] | [8]

CN(C)CCO
not listed: [2] | [9]
inactive: all other assays above

Nc1ccc(-c2ccc(N)cc2)cc1
inactive: [1] | [5] | [6] | [7] | [8]

Cc1ccccc1O
inactive: [1] | [5] | [2] | [3]

Cc1cccc(C)c1N
inactive: [1] | [5] | [9] | [6] | [7]

Cc1cc2c3c(c1)C(c1ccccc1)=N[C@@H](NC(=O)c1ccncc1)C(=O)N3CC2
inactive: [1] | [8] | [4]

CC(C)(c1ccccc1)c1ccc(O)cc1
active: [9] 48.9 µM
inactive: [1] | [5] | [9] | [2] | [3] | [7] | [8] | [4]

CCC(C)c1cc([N+](=O)[O-])cc([N+](=O)[O-])c1O (centres undefined)
not listed: [1] | [4] | [8]
inactive: all other assays above

c1cc2ccc3cccc4ccc(c1)c2c34
inactive: [1] | [3] | [6] | [7] | [8] | [4]

CCC(=O)O[C@H]1CC[C@H]2[C@@H]3CCC4=CC(=O)CC[C@]4(C)[C@H]3CC[C@]12C
inactive: [1] | [5] | [2] | [3] | [6] | [7] | [8] | [4]
active: [2] 25.3 µM | [3] 3.11 µM and 25.7 µM

C[C@]12CCC(=O)C=C1CC[C@@H]1[C@@H]2CC[C@@]2(C)[C@H]1CC[C@]2(C)O
not listed: [10]
inactive: all other assays above
